A selection: hits, their analogues and other compounds. The true share with any hit is near 12%.
Sfp inh: blocks B. subtilis Sfp PPTase activity; Q9F4F7; hit rate 3.5% among 310,000; Potency, µM, inactives show largest response in the series, negative = inhibition, usual class: inhibitors; Biochemical Sfp PPTase activity, qHTS;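 also: the enzyme is Sfp with the accession as filed and its product quenches rhodamine fluorescence; 0% = enzyme reaction without inhibitor and -100% = no enzyme wells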
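Reaction rates are the 30-min fluorescence difference (ex 525, em 598 nm) in wells containing 15 nM Sfp, 5 uM rhodamine-CoA and 12.5 uM BHQ-2-YbbR at pH 7.6 with 10 mM MgCl2.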
JMJD2A Tudor inh: blocks the human JMJD2A Tudor domain. AlphaScreen JMJD2A-Tudor / H3K4me3 peptide binding. hit rate 4.4% among 390,000. O75164. Potency, µM (series often up to 114 µM), without a hit: at the highest dose activity change, negative = inhibition, usual class: inhibitors; also: % is scaled to controls: 0 for no effect and ±100 for the full control effect; nearly all actives have a fitted effect of over 50% in size
BAZ2B block: blocks human BAZ2B; Q9UIF8; AlphaScreen BAZ2B-H3K14Ac peptide displacement; Potency, µM (highest dose often 114 µM), for inactives: top-dose activity change, negative = inhibition, usual class: inhibitors; hit rate 4.4% among 360,000; also: % is scaled to controls: 0 for no effect and ±100 for the full control effect; nearly all actives have a fitted effect of over 60% in size
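Inhibition is scored as reduced AlphaScreen emission. The BAZ2B/b-H3(5-23)K14Ac complex (50 nM each) in PBS pH 7.4, 0.01% Tween-20 meets compound (up to 110 uM) for 30 min at RT before bead addition.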
HP1b chromo inh: blocks HP1-beta chromodomain binding to methylated histone tails | P83916 | AlphaScreen HP1-beta / biotin-H3K9me3 peptide binding | AID 540317 | hit rate 0.56% among 390,000 | Potency, µM (top dose mostly 114 µM), for inactives: at the top dose activity change, negative = inhibition, usual class: inhibitors; also: nearly all actives have a fitted effect of over 70% in size
Target sequence (P83916 whole entry, looked up): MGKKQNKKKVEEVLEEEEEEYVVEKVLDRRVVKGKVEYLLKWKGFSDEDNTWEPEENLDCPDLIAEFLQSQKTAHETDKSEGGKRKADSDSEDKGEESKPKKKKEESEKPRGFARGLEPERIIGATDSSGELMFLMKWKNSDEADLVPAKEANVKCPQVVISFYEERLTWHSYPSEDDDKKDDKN
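AlphaScreen: HP1-beta (50 nM) preformed 30 min with biotin-H3(1-18)K9me3 peptide (50 nM) in PBS pH 7.4, 0.01% Tween-20. Compound added for 30 min at RT, then streptavidin donor/nickel chelate acceptor beads (10 ug/mL) for 30 min.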
L3MBTL1 inh: inhibitors of human L3MBTL1 | AlphaScreen L3MBTL1–H3K9me1 peptide binding | Potency, µM (doses to about 57.1 µM), inactives show at the highest dose activity, negative = inhibition, hits mostly inhibitors | hit rate 0.66% among 230,000 | AID 485360; also: % is scaled to controls: 0 for no effect and ±100 for the full control effect; nearly all actives have a fitted effect of over 60% in size
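AlphaScreen assay: L3MBTL1 (50 nM final) was preincubated 30 min at room temperature with biotinylated H3(1-15)K9me1 peptide (75 nM final), then 30 min with library compounds; streptavidin donor and nickel chelate acceptor beads (10 ug/mL final) added, 30 min dark.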
G9a block: blocks human histone lysine methyltransferase G9a; G9a H3K9 monomethylation, AlphaScreen, 2 h; Potency, µM (series often up to 102 µM), inactives show at the top dose activity, negative = inhibition, usual class: inhibitors; hit rate 8.8% among 350,000; also: % is scaled to controls: 0 for no effect and ±100 for the full control effect; nearly all actives have a fitted effect of over 75% in size
Target sequence (Q96KQ7 913-1193 limits assumed): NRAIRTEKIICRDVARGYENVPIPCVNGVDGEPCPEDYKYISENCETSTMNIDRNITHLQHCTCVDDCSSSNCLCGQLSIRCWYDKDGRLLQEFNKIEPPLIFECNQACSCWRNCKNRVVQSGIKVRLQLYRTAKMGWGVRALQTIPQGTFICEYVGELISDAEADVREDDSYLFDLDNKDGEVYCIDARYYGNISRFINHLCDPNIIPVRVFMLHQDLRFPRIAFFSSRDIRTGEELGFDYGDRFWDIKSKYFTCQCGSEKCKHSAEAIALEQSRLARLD
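Readings reflect AlphaScreen signal from monomethyl-H3K9 antibody detection. HMT at 20 nM; substrate b-H3K9 500 nM; cofactor SAM 20 uM; 2 h RT reaction; compounds tested as titrations in qHTS with 15 min preincubation.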
* = called active by the depositor; u = inconclusive; x = not tested or not shown; [ ] = another dose, or the depositor's remark. Calls follow the shape of the dose curve; as a rule, active = well fitted curve in the direction sought with a large enough effect; inconclusive = small, poorly fitted or top-dose-only effect, or another doubt; inactive = no such curve, though single readings can be large; an effect the other way counts as inactive or inconclusive. Potency is read from the fitted curve at half-maximal effect.

SMILES	Sfp inh	JMJD2A Tudor inh	BAZ2B block	HP1b chromo inh	L3MBTL1 inh	G9a block
CC(=O)OCC(=O)Nc1ccc(SC(F)F)cc1	20.9%	1.4%	-2.1%	35.8%	x	u
CCC(C)(C)n1nnnc1C(c1cc2cc(C)ccc2[nH]c1=O)N1CCCC1 (centres undefined)	14.1µM*	-17.7%	-4.4%	23.2%	-13.2%	8.91µM*
CCN(CC)CCC(=O)Nc1cccc2c1C(=O)c1ccccc1C2=O	0.0%	u	u	-23.0%	-8.6%	39.8µM*
Cc1ccc(NC(=O)CN2C=NS(=O)(=O)c3ccccc32)cc1	x	-17.0%	-1.4%	5.8%	x	3.2%[59 µM]
COc1ccc(S(=O)(=O)NCc2ccccn2)c(C)c1C	1.1%	9.6%	11.6%	24.0%	1.1%	x
CCC1CCCCN1CCCNC(=O)c1cc2c(Cl)nc3ccc(C)cc3c2s1 (centres undefined)	x	-26.2%	-26.7%	8.6%	x	-27.8%[59 µM]
O=C(NC1(C(F)(F)F)N=C(c2ccccc2)N(Cc2ccccc2)C1=O)c1ccc(F)cc1 (centres undefined)	x	-16.8%	-14.5%	15.3%	x	10.8%[59 µM]
COCCNC(=S)N(CCc1c(C)[nH]c2ccc(F)cc12)Cc1cccnc1	0.8%	u	u	3.1%	x	39.8%[0.501 µM]
COc1ccc(CN(Cc2ccccc2)C(=O)c2cccc(C#N)c2)cc1COc1ccc(NC(C)=O)cc1	x	-34.7%	x	38.2%	x	x
O=C(NCc1ccco1)Nc1ccc(OC(F)(F)F)cc1	10.8%	-10.9%	-19.1%	27.8%	-5.8%	-2.0%
CCOc1ccccc1N1C(=O)c2ccccc2N/C1=C\N1CCN(C(=O)c2ccco2)CC1	x	-12.9%	x	69.0%	x	x
Cc1cc(C)cc(N2Cc3ccccc3C2)c1	11.5%	-24.5%	-5.6%	35.1%	x	10µM*
Fc1ccccc1-c1nc(N2CCN(c3cccc(Cl)c3)CC2)c2ccccc2n1	x	5.6%	3.5%	42.9%	x	4.9%[59 µM]
Cc1ccc(O)c(NC(=O)c2ccc(Br)c(S(=O)(=O)N3CCCCC3)c2)c1	x	u	17.8µM*	-5.1%	x	u
COc1ccc(C(=O)c2c(N)sc3c2CCN(C(=O)OC(C)(C)C)C3)cc1	79.4µM*	u	u	-0.1%	x	u
COc1ccccc1N1C(=N)S/C(=C\c2ccc(-c3ccccc3C(=O)O)o2)C1=O	u	u	u	-12.6%	u	15.8µM*
CCOc1ccc(CNC(=O)C2CCN(c3nnc(-n4c(C)ccc4C)s3)CC2)cc1	x	-24.5%	-15.9%	9.0%	x	-17.5%[59 µM]
CCOc1ccc(/C=C2\SC(=S)N(C(C(=O)O)c3ccccc3)C2=O)cc1OC (centres undefined)	56.2µM*	-29.1%	u	16.1%	-18.4%	u
COc1ccc(C(=O)/C(C#N)=N/Nc2ccc([N+](=O)[O-])cc2)cc1	-4.1%	7.94µM*	7.08µM*	u	-20.1%	2µM*

Screening results: PubChem BioAssay, National Center for Advancing Translational Sciences (NCATS)
